This is a sample that favours compounds with a hit; in the whole collection about 4.2% have one here.
ssDAF-12 act: activators of S. stercoralis DAF-12 nuclear receptor; HEK293 ssDAF-12/GRIP1 lit1-tk-luc reporter, luminescence; % of 3 µM dafachronic acid response; activation, % at 6.8 µM; 370,000 tested, 1% active; AID 652126;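 active means activation above the mean over all tested compounds plus 3 SD, cut at about 0.9% in these data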;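 further: 0% = DMSO-only wells and 100% = 3 µM delta7-dafachronic acid wells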
hgDAF12 agonist: activates the H. glycines DAF-12 receptor ligand-binding domain; activation, % at 6.8 µM; AID 687014; HEK293 GAL4-hgDAF12 UAS-luciferase reporter, agonist luminescence; normalized to butyrate control; 370,000 tested, 1.8% active;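 active means activation above a cutoff set at the mean of all screened compounds plus 3 SD, cut at about 10% in these data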;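 further: 0% = DMSO wells and 100% = sodium butyrate wells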
DAX1 inh: DAX1 (NR0B1) inhibition, primary screen | HEK293T StAR-luciferase reporter, SF-1/DAX-1 repression relief | inhibition, % at 6.8 µM | 370,000 tested, 1.1% active | AID 652010;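 active means inhibition above the mean over all tested compounds plus 3 SD, cut at about 3.6% in these data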;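 further: 0% = DAX-1 cells with DMSO and 100% = cells lacking DAX-1 with DMSO; higher inhibition means more luminescence from relief of DAX-1 repression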
hcDAF-12 act: activates DAF-12 receptor from parasite H. contortus; AID 652067; 370,000 tested, 1.4% active; activation, % at 6.8 µM; HEK293 hcDAF-12 lit1-tk-luc reporter, luminescence; 0% DMSO, 100% Δ7-dafachronic acid;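 active means activation above the mean of all tested compounds plus 3 SD, cut at about 5.5% in these data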;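 further: 100% = response to 3 µM Δ7-dafachronic acid high control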
SMARCA2 act: increases SMARCA2 function in MMTV reporter cells; MG213 cells, MMTV-luciferase reporter, dexamethasone, overnight; 370,000 tested, 1% active; AID 652017; activation, % at 9.1 µM; in the data active means activation above about 7.8%;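 further: 0% = vehicle wells and 100% = reference activator wells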
Active calls of the source: *; / = no result shown.

SMILES | ssDAF-12 act | hgDAF12 agonist | DAX1 inh | hcDAF-12 act | SMARCA2 act
Cc1cccc(NC(=O)c2onc3c2CCCC3)n1 | 0 | 13* | 4.1* | 5 | 2
CCOc1ccc(C(=O)Nc2ccc3c(c2)OCCO3)cc1 | 0 | 12* | 2 | 5.9* | 3
COc1ccc(OC)c(S(=O)(=O)N2CCC(C(=O)Nc3ccc(C)c(C)c3)CC2)c1 | -2 | -7 | -2 | -4 | -5
COc1cccc(NC(=O)c2ccccc2Br)c1 | -1 | 11* | 1 | 1 | 3
Oc1ccccc1C=NC(N=Cc1ccccc1O)c1ccccc1O (stereo not drawn) | 0 | 1 | 0 | 0 | -5
CC(COc1ccc(Br)cc1)CN1CCC(C(O)(c2ccccc2)c2ccccc2)CC1 (stereo not drawn) | -1 | 0 | 0 | -1 | -5
O=C(c1cnc2nc3ccccc3n2c1)c1cc(F)ccc1O | 0 | 7 | 3 | 5.6* | 0
O=C(Nc1ccc(Cl)c(Cl)c1)C1CCN(c2ncccn2)CC1 | -1 | 6 | -1 | -2 | -5
O=C(CC1CCCC1)N1CC[C@H]2[C@H](CCCN2Cc2ccccc2)C1 | -1 | -1 | 1 | 0 | 2
Cc1cccc(NC(=O)Nc2ccc3c(c2)CCC3)c1 | -1 | 6 | 4.1* | 1 | 5
CCOc1ccc(C(=O)Nc2cccc(C)n2)cc1 | 1.1* | 7 | 4.0* | 5 | 7
COc1ccc(-c2noc(-c3ccc(Br)o3)n2)cc1 | -1 | 9 | 1 | 1 | 6
COC(=O)C1CN(Cc2ccc(OC)cc2)CCS(=O)(=O)N1Cc1ccc(OC)cc1 (stereo not drawn) | -1 | -2 | -2 | 0 | -3
C=CCn1c(Cc2cccs2)nnc1SCC(=O)Nc1ccc2c(c1)OCO2 | -2 | -2 | 0 | -3 | -2
C#CCSc1ncc(-c2ccccc2)cn1 | 1.9* | 13* | 1 | 4 | 2
Cc1cccn2c(=O)c(C(=O)NC3CCCCC3C)c(O)nc12 (stereo not drawn) | -1 | 3 | 4.0* | -1 | -1
O=C(c1ccc(F)cc1)C1CCN(c2ncnc3sccc23)CC1 | -2 | -8 | / | -6 | /
O=C(OCc1ccccc1)[C@H](Cc1ccccc1)NC(=O)[C@@H]1CC=C[C@@H]2CCN(C3CCCCC3)C(=O)[C@@H]21 | -1 | 0 | / | 2 | /
N#Cc1nc(-c2ccc(F)cc2)oc1NCc1ccco1 | 0 | 3 | 0 | -1 | 4
Cc1ccc(S(=O)(=O)N2CCN(C(=O)c3cc4c(s3)CCC(C)C4)CC2)cc1 (stereo not drawn) | 0 | 0 | 1 | 0 | -1
COC(=O)[C@]12C[C@H](CC(=O)NCc3ccccc3)C(=O)N(Cc3cccc4ccccc34)C1=C[C@H](C(C)C)O[C@@H]2C1CC1 | -1 | 4 | -1 | 0 | -3
COc1ccc(CCNC(=O)Cc2nn(C)c(=O)c3ccccc23)cc1OC | -1 | -2 | 0 | -2 | -6
C#CCOc1ccccc1C(=O)NNc1ccc([N+](=O)[O-])cc1[N+](=O)[O-] | -1 | 1 | 0 | 1 | -2
CCCCn1cnc2c(oc3ccccc32)c1=O | 0 | 12* | 1 | 0 | 2
CCc1c(-c2cccc(OC)c2)ncn1CCc1ccccc1OC | -2 | 1 | -3 | 1 | -2
SMILES | ssDAF-12 act | hgDAF12 agonist | DAX1 inh | hcDAF-12 act | SMARCA2 act
COc1ccc(-c2csc(NC3OC(=O)c4c3ccc(OC)c4OC)n2)cc1OC (stereo not drawn) | -1 | 0 | 0 | 0 | -2
CC(OC(=O)c1cc(O)c2ccccc2c1O)C(=O)Nc1ccc(C(N)=O)cc1 (stereo not drawn) | 1.4* | 1 | -2 | 4 | -3
O=C(CSc1nc2[nH]ncc2c(=O)[nH]1)Nc1nccs1 | 7.5* | -1 | 0 | 2 | 0
CCCCc1c(-c2ccccc2OC)ncn1Cc1ccc(OC)c(Cl)c1 | -1 | -4 | -3 | -2 | -7
O=C(COc1ccc2ccccc2c1Br)NC(=S)Nc1cccc(CO)c1 | 0 | 11* | 2 | 1 | 0
O=C1NC(=Nc2ccc(O)cc2)S/C1=C/c1ccco1 | -1 | -1 | -2 | 2 | -4
Cc1cc(-c2nc3ncccc3o2)ccc1N | -1 | 9 | 2 | 0 | 4
Cc1cccc(NC(=O)c2cccc(OC(=S)N3CCOCC3)c2)c1 | 0 | -3 | -1 | -2 | -1
O=C(CSc1nc2ccccc2o1)NCc1n[nH]c(=O)c2ccccc12 | 0 | 6 | 1 | 6.2* | -3
COC(=O)N/N=C\c1ccc(OC(=O)c2ccco2)cc1 | -1 | 1 | 0 | -3 | -2
COc1ccc(CCNC(=O)c2cc3c(C)nn(-c4ccccc4)c3s2)cc1OC | -1 | -3 | -2 | -4 | -5
Brc1cccc(-c2nc3ccc(Br)cn3c2Cc2ccsc2)c1 | -1 | 7 | 1 | 1 | 1
O=C(CSc1nc2ccccc2c(=O)n1-c1ccccc1)N1CCc2ccccc2C1 | 1.0* | 0 | -1 | 2 | -1
COC(=O)[C@]12C[C@H](CC(=O)NCCCN3CCCC3=O)C(=O)N(Cc3cccc4ccccc34)C1=C[C@H](COCc1ccccc1)O[C@@H]2C | -1 | 4 | -1 | -1 | -1
O=C(CSc1nnc(-c2ccccn2)n1-c1ccccc1)c1ccc(F)cc1 | -1 | -1 | -2 | -1 | -2
O=C(NCC(=O)N1CCN(C(=O)c2ccco2)CC1)c1ccccc1 | 1.0* | 0 | 2 | -1 | 0
Cn1c(SCc2ccccc2)nnc1-c1ccco1 | -1 | 13* | 0 | -1 | 0
O=C(Nc1c(F)c(F)c(F)c(F)c1F)OC[C@@H]1CSCCS(=O)(=O)N1 | 0 | 2 | 3.6* | -1 | 3
C[n+]1ccc(/C=C/c2ccccc2O)c2ccccc21 | -2 | -2 | 0 | 6.5* | -4
COC(=O)[C@@]12C[C@@H](CC(=O)NCCCCc3ccccc3)C(=O)N(Cc3ccc4c(c3)OCO4)C1=CCC(C)(C)C2 | -1 | -2 | 2 | -2 | -4
CCOC(=O)CSc1nc2sc3c(c2c(=O)n1-c1ccc(C)cc1)CCN(C)C3 | 0 | 0 | 0 | 6.1* | -2
CN(C)c1cccc(C(=O)n2cc(C(=O)c3cc(F)ccc3O)cn2)c1 | -1 | 9 | 1 | 0 | 7.8*
Cc1cnc(C(=O)N(c2ccc(N3CCOCC3)cc2)C2C(=O)Nc3ccccc3N=C2c2ccc3c(c2)OCO3)cn1 (stereo not drawn) | -1 | 5 | 1 | 5 | 2
COc1ccc(-c2cc(-c3cc(OC)ccc3O)[nH]n2)cc1 | 0 | 13* | 1 | 5 | 0

High-throughput results from PubChem.
